{"source": "PubChem BioAssay AID1159580", "about": "(chemical genetic matrix, 2015)", "experiment": "chemical genetic growth profiling, strain panel (AID 1159580);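 further: tested at 20 µM; growth read once vehicle control cultures reached saturation at 30 °C; 1 = growth at the plate median or of vehicle wells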", "settings": "S. cerevisiae deletion strains, growth OD", "key": {"[1]": {"settings": "locus YDL101C, strain DUN1, stronger effect = lower value"}, "[2]": {"settings": "locus YHR030C, strain SLT2, stronger effect = lower value"}, "[3]": {"settings": "locus YMR307W, strain GAS1, stronger effect = lower value"}, "[4]": {"settings": "locus YNL322C, strain KRE1, stronger effect = lower value"}, "[5]": {"settings": "locus YPL055C, strain LGE1, stronger effect = lower value"}}, "note": "Out of some 5,500 compounds screened, about 2,000 (36%) were called active. Roughly 18% stayed inconclusive and do not appear here. The list shows a part of the results. Unmarked numbers belong to inactive results. No stated cut-off is given here; in the data, active means normalized growth mostly below about 0.91 (no sharp cut-off); inconclusive means no clear call, values can overlap the other calls; inactive means mostly above about 0.92."}
{"smiles": "O=C1CC(c2ccccc2)=NO1", "values": [{"measurement": "normalized growth", "setting": "locus YAL013W, strain DEP1, stronger effect = lower value", "value": "0.683 (active)"}, {"measurement": "normalized growth", "setting": "locus YBR229C, strain ROT2, stronger effect = lower value", "value": "0.336 (active)"}, {"measurement": "normalized growth", "setting": "[1]", "value": "0.395 (active)"}, {"measurement": "normalized growth", "setting": "locus YEL061C, strain CIN8, stronger effect = lower value", "value": "0.862 (active)"}, {"measurement": "normalized growth", "setting": "locus YGR078C, strain PAC10, stronger effect = lower value", "value": "0.174 (active)"}, {"measurement": "normalized growth", "setting": "[2]", "value": "0.615 (active)"}, {"measurement": "normalized growth", "setting": "locus YHR087W, strain rtc3, stronger effect = lower value", "value": "0.419 (active)"}, {"measurement": "normalized growth", "setting": "locus YJL187C, strain SWE1, stronger effect = lower value", "value": "0.298 (active)"}, {"measurement": "normalized growth", "setting": "locus YJR043C, strain POL32, stronger effect = lower value", "value": "0.566 (active)"}, {"measurement": "normalized growth", "setting": "locus YJR075W, strain HOC1, stronger effect = lower value", "value": "0.3 (active)"}, {"measurement": "normalized growth", "setting": "locus YKL190W, strain CNB1, stronger effect = lower value", "value": 0.987}, {"measurement": "normalized growth", "setting": "locus YLR039C, strain RIC1, stronger effect = lower value", "value": 1.11}, {"measurement": "normalized growth", "setting": "locus YLR058C, strain SHM2 (second series), stronger effect = lower value", "value": "0.431 (active)"}, {"measurement": "normalized growth", "setting": "locus YLR085C, strain ARP6, stronger effect = lower value", "value": "0.432 (active)"}, {"measurement": "normalized growth", "setting": "locus YLR262C, strain YPT6, stronger effect = lower value", "value": 1.08}, {"measurement": "normalized growth", "setting": "locus YML094W, strain GIM5, stronger effect = lower value", "value": "0.743 (active)"}, {"measurement": "normalized growth", "setting": "locus YMR219W, strain ESC1, stronger effect = lower value", "value": "0.26 (active)"}, {"measurement": "normalized growth", "setting": "[3]", "value": "0.511 (active)"}, {"measurement": "normalized growth", "setting": "locus YNL153C, strain GIM3, stronger effect = lower value", "value": "0.0697 (active)"}, {"measurement": "normalized growth", "setting": "locus YNL298W, strain CLA4 (second series), stronger effect = lower value", "value": "0.797 (active)"}, {"measurement": "normalized growth", "setting": "[4]", "value": "0.737 (active)"}, {"measurement": "normalized growth", "setting": "locus YNR030W, strain Alg12, stronger effect = lower value", "value": "0.803 (active)"}, {"measurement": "normalized growth", "setting": "[5]", "value": "0.666 (active)"}, {"measurement": "normalized growth", "setting": "locus YPL241C, strain CIN2, stronger effect = lower value", "value": "0.68 (active)"}, {"measurement": "normalized growth", "setting": "locus YPR135W, strain CTF4, stronger effect = lower value", "value": "0.528 (active)"}]}
{"smiles": "CSc1c(C#N)c(-c2ccc(Cl)cc2)nn1C(=O)c1ccccc1Cl", "values": [{"measurement": "normalized growth", "setting": "locus YAR019C, strain CDC15, stronger effect = lower value", "value": 0.966}, {"measurement": "normalized growth", "setting": "locus YBL105C, strain PKC1, stronger effect = lower value", "value": 0.95}, {"measurement": "normalized growth", "setting": "locus YBR135W, strain CKS1, stronger effect = lower value", "value": 0.957}, {"measurement": "normalized growth", "setting": "locus YBR136W, strain MEC1, stronger effect = lower value", "value": 0.951}, {"measurement": "normalized growth", "setting": "locus YBR160W, strain CDC28, stronger effect = lower value", "value": 0.951}, {"measurement": "normalized growth", "setting": "locus YDL017W, strain CDC7, stronger effect = lower value", "value": 0.946}, {"measurement": "normalized growth", "setting": "locus YDL028C, strain MPS1, stronger effect = lower value", "value": 0.951}, {"measurement": "normalized growth", "setting": "[1]", "value": 0.94}, {"measurement": "normalized growth", "setting": "locus YDL108W, strain KIN28, stronger effect = lower value", "value": 0.954}, {"measurement": "normalized growth", "setting": "locus YDL132W, strain cdc53, stronger effect = lower value", "value": 0.948}, {"measurement": "normalized growth", "setting": "locus YDL214C, strain PRR2, stronger effect = lower value", "value": 0.964}, {"measurement": "normalized growth", "setting": "locus YDR052C, strain DBF4, stronger effect = lower value", "value": 0.957}, {"measurement": "normalized growth", "setting": "locus YDR054C, strain cdc34, stronger effect = lower value", "value": 0.941}, {"measurement": "normalized growth", "setting": "locus YDR226W, strain ADK1, stronger effect = lower value", "value": 0.933}, {"measurement": "normalized growth", "setting": "locus YDR477W, strain SNF1, stronger effect = lower value", "value": 0.938}, {"measurement": "normalized growth", "setting": "locus YER123W, strain YCK3, stronger effect = lower value", "value": 0.946}, {"measurement": "normalized growth", "setting": "locus YER133W, strain GLC7, stronger effect = lower value", "value": 0.962}, {"measurement": "normalized growth", "setting": "locus YFL009W, strain cdc4, stronger effect = lower value", "value": 0.951}, {"measurement": "normalized growth", "setting": "locus YFL029C, strain CAK1, stronger effect = lower value", "value": 0.958}, {"measurement": "normalized growth", "setting": "locus YFR003C, strain YPI1, stronger effect = lower value", "value": 0.954}, {"measurement": "normalized growth", "setting": "locus YFR019W, strain FAB1, stronger effect = lower value", "value": 1}, {"measurement": "normalized growth", "setting": "locus YFR028C, strain CDC14, stronger effect = lower value", "value": 0.948}, {"measurement": "normalized growth", "setting": "locus YGR040W, strain KSS1, stronger effect = lower value", "value": 0.931}, {"measurement": "normalized growth", "setting": "locus YGR052W, strain FMP48, stronger effect = lower value", "value": 0.97}, {"measurement": "normalized growth", "setting": "locus YGR092W, strain DBF2, stronger effect = lower value", "value": 0.895}, {"measurement": "normalized growth", "setting": "[2]", "value": 1.03}, {"measurement": "normalized growth", "setting": "locus YHR079C, strain IRE1, stronger effect = lower value", "value": 1.03}, {"measurement": "normalized growth", "setting": "locus YHR082C, strain KSP1, stronger effect = lower value", "value": 1.01}, {"measurement": "normalized growth", "setting": "locus YHR205W, strain SCH9, stronger effect = lower value", "value": 0.872}, {"measurement": "normalized growth", "setting": "locus YIL147C, strain SLN1, stronger effect = lower value", "value": 0.949}, {"measurement": "normalized growth", "setting": "locus YJL095W, strain BCK1, stronger effect = lower value", "value": 0.9}, {"measurement": "normalized growth", "setting": "locus YJL128C, strain PBS2, stronger effect = lower value", "value": 0.921}, {"measurement": "normalized growth", "setting": "locus YJL157C, strain FAR1, stronger effect = lower value", "value": 0.965}, {"measurement": "normalized growth", "setting": "locus YJR016C, strain ILV3, stronger effect = lower value", "value": 0.945}, {"measurement": "normalized growth", "setting": "locus YJR066W, strain TOR1 (second series), stronger effect = lower value", "value": 0.946}, {"measurement": "normalized growth", "setting": "locus YJR066W, strain TOR1, stronger effect = lower value", "value": 1}, {"measurement": "normalized growth", "setting": "locus YKL048C, strain ELM1, stronger effect = lower value", "value": 0.981}, {"measurement": "normalized growth", "setting": "locus YKL067W, strain YNK1, stronger effect = lower value", "value": 0.969}, {"measurement": "normalized growth", "setting": "locus YKL101W, strain HSL1, stronger effect = lower value", "value": 0.933}, {"measurement": "normalized growth", "setting": "locus YKL193C, strain SDS22, stronger effect = lower value", "value": 0.957}, {"measurement": "normalized growth", "setting": "locus YKL203C, strain TOR2, stronger effect = lower value", "value": 1.06}, {"measurement": "normalized growth", "setting": "locus YLR113W, strain HOG1, stronger effect = lower value", "value": "0.76 (active)"}, {"measurement": "normalized growth", "setting": "locus YLR133W, strain CKI1, stronger effect = lower value", "value": 0.969}, {"measurement": "normalized growth", "setting": "locus YLR403W, strain SFP1, stronger effect = lower value", "value": 0.889}, {"measurement": "normalized growth", "setting": "locus YML070W, strain DAK1, stronger effect = lower value", "value": 0.948}, {"measurement": "normalized growth", "setting": "locus YMR001C, strain CDC5, stronger effect = lower value", "value": 0.957}, {"measurement": "normalized growth", "setting": "locus YMR205C, strain PFK2 (second series), stronger effect = lower value", "value": 0.969}, {"measurement": "normalized growth", "setting": "locus YMR277W, strain FCP1, stronger effect = lower value", "value": 0.966}, {"measurement": "normalized growth", "setting": "locus YNL006W, strain LST8, stronger effect = lower value", "value": 0.975}, {"measurement": "normalized growth", "setting": "locus YNL020C, strain ARK1, stronger effect = lower value", "value": 0.958}, {"measurement": "normalized growth", "setting": "locus YNL161W, strain CBK1, stronger effect = lower value", "value": 0.958}, {"measurement": "normalized growth", "setting": "locus YNL183C, strain NPR1, stronger effect = lower value", "value": 0.969}, {"measurement": "normalized growth", "setting": "locus YNL207W, strain RIO2, stronger effect = lower value", "value": 0.938}, {"measurement": "normalized growth", "setting": "locus YNL222W, strain SSU72, stronger effect = lower value", "value": 0.963}, {"measurement": "normalized growth", "setting": "locus YNL307C, strain MCK1 (second series), stronger effect = lower value", "value": 0.921}, {"measurement": "normalized growth", "setting": "locus YOL078W, strain AVO1, stronger effect = lower value", "value": 0.958}, {"measurement": "normalized growth", "setting": "locus YOL136C, strain PFK27, stronger effect = lower value", "value": 0.936}, {"measurement": "normalized growth", "setting": "locus YOR061W, strain CKA2, stronger effect = lower value", "value": 0.975}, {"measurement": "normalized growth", "setting": "locus YOR119C, strain RIO1, stronger effect = lower value", "value": 1.01}, {"measurement": "normalized growth", "setting": "locus YOR231W, strain MKK1, stronger effect = lower value", "value": 0.917}, {"measurement": "normalized growth", "setting": "locus YOR329C, strain SCD5, stronger effect = lower value", "value": 0.956}, {"measurement": "normalized growth", "setting": "locus YPL031C, strain PHO85, stronger effect = lower value", "value": 0.934}, {"measurement": "normalized growth", "setting": "locus YPL153C, strain RAD53, stronger effect = lower value", "value": 0.936}, {"measurement": "normalized growth", "setting": "locus YPL204W, strain HRR25, stronger effect = lower value", "value": 0.942}, {"measurement": "normalized growth", "setting": "locus YPL209C, strain IPL1, stronger effect = lower value", "value": 0.958}, {"measurement": "normalized growth", "setting": "locus YPL256C, strain CLN2, stronger effect = lower value", "value": 1.07}, {"measurement": "normalized growth", "setting": "locus YPR025C, strain CCL1, stronger effect = lower value", "value": 0.958}, {"measurement": "normalized growth", "setting": "locus YPR106W, strain ISR1, stronger effect = lower value", "value": 0.939}, {"measurement": "normalized growth", "setting": "locus YPR111W, strain DBF20, stronger effect = lower value", "value": 0.947}, {"measurement": "normalized growth", "setting": "strain NNK1, stronger effect = lower value", "value": 0.959}, {"measurement": "normalized growth", "setting": "strain TSCII, stronger effect = lower value", "value": 0.958}]}
{"smiles": "CCCN1CCc2cc(O)cc3c2[C@H]1Cc1ccc(O)c(O)c1-3", "values": [{"measurement": "normalized growth", "setting": "locus YAL040C, strain CLN3, stronger effect = lower value", "value": 1.03}, {"measurement": "normalized growth", "setting": "locus YCL061C, strain MRC1 (second series), stronger effect = lower value", "value": "0.779 (active)"}, {"measurement": "normalized growth", "setting": "locus YDR363W, strain ESC2, stronger effect = lower value", "value": 0.922}, {"measurement": "normalized growth", "setting": "locus YER002W, strain NOP16, stronger effect = lower value", "value": 1.01}, {"measurement": "normalized growth", "setting": "[3]", "value": "0.771 (active)"}, {"measurement": "normalized growth", "setting": "locus YNL175C, strain NOP13, stronger effect = lower value", "value": 1.01}, {"measurement": "normalized growth", "setting": "locus YNL197C, strain WHI3, stronger effect = lower value", "value": 0.983}, {"measurement": "normalized growth", "setting": "locus YNL224C, strain SQS1, stronger effect = lower value", "value": 1.01}, {"measurement": "normalized growth", "setting": "[4]", "value": "0.654 (active)"}, {"measurement": "normalized growth", "setting": "locus YOR083W, strain WHI5 (second series), stronger effect = lower value", "value": 0.926}, {"measurement": "normalized growth", "setting": "[5]", "value": "0.553 (active)"}]}
